# Experimental data reported in PubChem BioAssay (NCI).
# The panel holds about 83,000 compounds, 20% with a hit somewhere; the sample as a whole holds those more often.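 Assay: single dose, 48 h. Readout: percent growth (0 = no net growth; negative = cell death). Active: <10.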 The source made the active and inactive calls.
# Test system: HL-60(TB) leukemia
# Assay: NCI-60 one-dose screen, 48 h (100 = growth as untreated, 0 = no growth, -100 = all killed)
# Details: 10 µM unless noted
row,Structure (SMILES),growth
1,COc1ccc(C(=O)c2cc(OC)c(OC)c(OC)c2OC)cc1O,25.2% (inactive)
2,CC/C(=N/NC(N)=O)c1ccccc1,101% (inactive)
3,COC(=O)c1nc(=S)[nH]c(C(=O)OC)c1C(=O)c1ccc2ccccc2c1,122% (inactive)
4,COc1ccc(C2=C(CN)C(O)NC(=NCC(=O)c3ccc4ccccc4c3)N2)cc1 (stereo not given),97.9% (inactive)
5,N#CC1(C#N)C2=C(CCCC2)NC(c2c(F)cccc2Cl)C1(C#N)C#N (stereo not given),6.9% (active)
6,C=C1CCC2C3(C)COC(C)(C)OC3CCC2(C)C1C/C=C1/C(=O)OCC1OC(C)=O (stereo not given),-43.8% (active)
7,Cc1ccc(-c2cc(-c3ccc(C)cc3)nc(NCCNc3ccnc4cc(Cl)ccc34)n2)cc1,-44.6% (active)
8,Cc1c(CC(=O)Nc2ccccc2)nnn1-c1ccccc1,99.3% (inactive)
9,Cc1ccc(/C=C(\C#N)n2nnc3cc(Cl)c(Cl)cc32)cc1,1.4% (active)
10,O=C1Nc2cc(-c3cccc([N+](=O)[O-])c3)ccc2/C1=C/c1ccc[nH]1,101% (inactive)
11,CCn1c2ccccc2c2cc(C(O)c3cccc4ncccc34)ccc21 (stereo not given),10.5% (inactive)
12,O=C(O)CC1=CCCCC1,95.5% (inactive)
13,COc1ccc2nc3cc(Cl)ccc3c(Nc3ccc(O)c(CN4CCCC4)c3)c2c1,-51% (active)
14,C(=C1c2ccccc2-c2ccccc21)c1ccncc1,9.03% (active)
15,COc1cc(OC)c(C(=O)/C=C/c2cccc(OC(C)=O)c2)cc1CC=C(C)C,8.14% (active)
16,CN(C)c1ccc(/C=C/c2ccnc3ccccc23)cc1,12.6% (inactive)
17,CCC(=O)Oc1ccc(/C(=C(\C)c2ccccc2)c2ccc(OCCN(CC)CC)cc2)cc1,45.1% (inactive)
18,COc1ccc(-c2nnc3c4[nH]cnc4ncn23)c(OC)c1,12.8% (inactive)
19,CCOC(=O)c1c(O)cc(-c2ccccc2)cc1-c1sc(N(C)Cc2ccccc2)nc1Cl,100% (inactive)
20,O=C(/C=C/c1cccc([N+](=O)[O-])c1)c1ccc(Nc2nc(Nc3ccc(F)cc3)nc(Nc3ccc(Cl)cc3)n2)cc1,-42.1% (active)

row,Structure (SMILES),growth
1,COc1ccc(C/C(C)=C(\c2ccc(Cl)cc2)c2ccc(OCCCN(C)C)cc2)cc1,69.9% (inactive)
2,COc1ccc(-c2nnc(COc3ccc(NC(=O)Nc4cc(C(F)(F)F)cc(C(F)(F)F)c4)cc3F)o2)cc1,-17.2% (active)
3,NS(=O)(=O)c1ccc(-n2ncc3c(NC4CCCCC4)ncnc32)cc1,70.7% (inactive)
4,COc1cc(NC(=O)c2cc3ccccc3nc2Nc2ccc(F)cc2)cc(OC)c1OC,47.2% (inactive)
5,CC(C)=CC/C=C(/C)[C@H]1CC[C@]2(C)[C@@H]1CC[C@@H]1[C@@]3(C)CCCNC(C)(C)[C@@H]3CC[C@]12C,-35.8% [100 µM] (active)
6,CCOc1cc(C2C(Cl)C(=O)N2n2cnnc2)ccc1O (stereo not given),101% (inactive)
7,CCC(C)C1NC(=O)c2nc(oc2-c2ccccc2)-c2csc(n2)-c2csc(n2)-c2nc(oc2C)-c2coc(n2)CNC(=O)C(C(C)CC)NC1=O (stereo not given),-69.7% (active)
8,CN(C)c1ccc(CNC(C(=O)c2ccccc2)c2ccccc2)cc1 (stereo not given),97.1% (inactive)
9,C=CC(=O)Nc1cccc(-c2nc(SC)nc(NCCN3CCOCC3)c2C#N)c1,94.9% (inactive)
10,Nc1c(C(=O)Nc2c(Cl)cccc2Cl)sc2nc3c(cc12)C(=O)CCC3,11.5% (inactive)
11,CC1(C)CC2(C)OC2C2(C1)N=NC(=Nc1ccccc1)O2 (stereo not given),85.2% (inactive)
12,COc1ccc(-c2[nH]c3ccccc3c2/C=C(\C#N)S(=O)(=O)c2ccccc2)cc1,-28.4% (active)
13,CCN(CC)CC(C)Nc1ccc([N+](=O)[O-])c2sc3ccccc3c(=O)c12 (stereo not given),-26.2% (active)
14,NC(=O)c1cccc(N2Cc3ccccc3OC3=C2C(=O)c2c(O)ccc(O)c2C3=O)c1,-46.3% (active)
15,C=C1CCC2C(C)(COC(=O)CC)C(OC(=O)CC)CCC2(C)C1C/C=C1/C(=O)OCC1OC(=O)CC (stereo not given),-43.8% (active)
16,Cc1cccc(C[C@H](NC(=O)Nc2ccc(Cl)cc2F)C(=O)N[C@@H]2C(=O)N3C[C@H](O)C[C@H]3C(=O)N3CCN(C)C[C@H]3C(=O)N[C@@H](C)C(=O)N3C[C@H](C)C[C@H]3C(=O)O[C@H]2C)c1,32.8% (inactive)
17,COc1cc(/C=C2\CCCC3=C2N=C2SC(C)=CN2C3c2cc(OC)c(OC)c(OC)c2)cc(OC)c1OC (stereo not given),-11.9% (active)
18,N#CC1=C(N)Oc2c(sc3c(Br)cccc23)C1c1ccc(Br)cc1 (stereo not given),6.12% (active)
19,CCn1cc(CNc2ccc(C(=O)Nc3cc4cc(OC)c(OC)cc4c(C)n3)cc2)c(C)n1,0.232% (active)
20,COc1ccc2nc(-c3ccc(-c4noc(-c5ccc(Cl)cc5)n4)cc3)[nH]c2c1,104% (inactive)
